Measurements from PubChem BioAssay (EPA / NIEHS).
Results filed as inconclusive are left out. The source made the active and inactive calls. How the source made its calls, unless noted: active means hit-call score of the fitted dose curve at least 0.9, where 1 is the maximum; inactive means score below 0.9.

What was measured:
[1] = target: Paired box protein Pax-6 (Homo sapiens) (UniProt P26367); test: ATG_Pax6_CIS: Attagene CIS-FACTORIAL HepG2 Assay for human Paired Box 6 (PAX6) (AID 2282956); settings: HepG2 CIS-FACTORIAL PAX6 reporter transcription, RNA readout; actives raise or lower the signal
Chain of Paired box protein Pax-6 (Homo sapiens) (P26367 whole entry, looked up): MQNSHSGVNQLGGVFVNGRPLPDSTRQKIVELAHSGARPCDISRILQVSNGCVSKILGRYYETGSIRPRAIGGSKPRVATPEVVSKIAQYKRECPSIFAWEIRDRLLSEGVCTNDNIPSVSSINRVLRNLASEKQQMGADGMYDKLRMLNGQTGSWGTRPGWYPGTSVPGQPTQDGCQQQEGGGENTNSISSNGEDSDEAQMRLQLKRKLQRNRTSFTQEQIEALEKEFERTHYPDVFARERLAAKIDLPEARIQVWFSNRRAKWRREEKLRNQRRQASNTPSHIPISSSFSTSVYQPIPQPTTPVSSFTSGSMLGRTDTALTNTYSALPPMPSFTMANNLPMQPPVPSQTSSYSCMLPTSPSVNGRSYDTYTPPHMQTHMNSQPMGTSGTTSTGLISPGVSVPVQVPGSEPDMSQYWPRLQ
Outline: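 Transient MRTU transfection of HepG2 → compound exposure 24 h → TriZol RNA, oligo(dT) RT → PCR, 6-FAM primer extension, HpaI cut → capillary electrophoresis; activity fitted both directions against DMSO.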

[2] = ATG_PXRE_CIS: Attagene CIS-FACTORIAL HepG2 Assay for human Pregnane X Receptor Element (PXRE) (AID 2282957); settings: HepG2 Attagene CIS-FACTORIAL PXRE reporter, mRNA; actives raise or lower the signal
Outline: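 Transfect HepG2 with MRTUs (cis promoter elements); dose chemical, incubate 24 h; isolate RNA, RT with oligo(dT), PCR, 6-FAM label, HpaI cut, CE. Gain/loss fit vs DMSO.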

[3] = ATG_PPRE_CIS: Attagene CIS-FACTORIAL HepG2 Assay for human Peroxisome Proliferator-activated Response Element (PPRE) (AID 2282958); settings: HepG2 PPRE cis-element reporter, Attagene transcription factor profiling; actives raise or lower the signal
Outline: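 DMSO served as negative control and baseline for bidirectional curve fitting. Signal came from PPRE-regulated reporter mRNA in HepG2 cells, measured 24 h post-dosing by RT-PCR, 6-FAM primer extension and capillary electrophoresis.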

[4] = ATG_RORE_CIS: Attagene CIS-FACTORIAL HepG2 Assay for human RAR-related Orphan Receptor Element (RORE) (AID 2282959); settings: HepG2 Attagene cis-factorial RORE reporter, mRNA; actives raise or lower the signal
Outline: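 Transfect HepG2 with MRTUs; treat 24 h; extract RNA; RT with oligo(dT); PCR with reporter-specific primers; 6-FAM primer extension; HpaI digest 2 h at 37 C; capillary electrophoresis. Fit vs DMSO, bidirectional.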

[5] = ATG_Sox_CIS: Attagene CIS-FACTORIAL HepG2 Assay for human SRY-box transcription factor (SOX) (AID 2282960); settings: HepG2 Attagene cis-factorial SOX reporter, mRNA; actives raise or lower the signal
Outline: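 Fluorescence-labelled cDNA fragments from reporter transcripts, sized by CE, give the signal. Cells: HepG2, transiently transfected with cis-regulated reporter units. Exposure 24 h; DMSO negative control; bidirectional curve fitting.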

[6] = target: Transcription factor Sp1 (Homo sapiens) (UniProt P08047); test: ATG_Sp1_CIS: Attagene CIS-FACTORIAL HepG2 Assay for human Specificity Protein 1 (Sp1) (AID 2282961); settings: HepG2 Sp1 cis-reporter transcription, actives raise or lower the signal
Chain of Transcription factor Sp1 (Homo sapiens) (P08047 whole entry, looked up): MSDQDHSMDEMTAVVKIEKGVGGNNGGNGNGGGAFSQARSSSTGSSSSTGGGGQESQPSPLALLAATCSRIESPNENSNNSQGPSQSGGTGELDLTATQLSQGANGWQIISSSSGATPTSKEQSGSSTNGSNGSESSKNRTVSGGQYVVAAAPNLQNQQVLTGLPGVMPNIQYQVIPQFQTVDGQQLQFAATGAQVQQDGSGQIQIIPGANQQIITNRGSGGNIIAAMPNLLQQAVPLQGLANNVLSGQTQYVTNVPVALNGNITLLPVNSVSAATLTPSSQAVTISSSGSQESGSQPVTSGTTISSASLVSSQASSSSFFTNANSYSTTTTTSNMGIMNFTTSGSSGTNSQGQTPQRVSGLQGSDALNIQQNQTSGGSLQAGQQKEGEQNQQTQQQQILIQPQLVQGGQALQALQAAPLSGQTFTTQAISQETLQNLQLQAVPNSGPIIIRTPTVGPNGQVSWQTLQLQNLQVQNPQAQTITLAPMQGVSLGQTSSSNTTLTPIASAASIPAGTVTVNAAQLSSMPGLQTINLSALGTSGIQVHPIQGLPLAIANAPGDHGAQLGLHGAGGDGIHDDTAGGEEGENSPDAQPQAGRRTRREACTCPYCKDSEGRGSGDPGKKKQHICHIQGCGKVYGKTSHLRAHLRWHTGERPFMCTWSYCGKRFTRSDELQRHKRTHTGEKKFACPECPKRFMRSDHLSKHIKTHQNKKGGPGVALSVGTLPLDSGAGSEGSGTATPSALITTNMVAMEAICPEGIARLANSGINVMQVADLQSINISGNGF
Outline: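 Chemicals are dosed onto HepG2 cells transfected with multiple cis-promoter reporter constructs, and after 24 h reporter RNA is reverse-transcribed, PCR-amplified and resolved by capillary electrophoresis for fluorescence quantitation; activity is scored up or down against DMSO.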

[7] = target: Signal transducer and activator of transcription 3 (Homo sapiens) (UniProt P40763); test: ATG_STAT3_CIS: Attagene CIS-FACTORIAL HepG2 Assay for human Signal Transducer and Activator of Transcription 3 (STAT3) (AID 2282963); settings: HepG2, Attagene cis-factorial STAT3 reporter transcription; actives raise or lower the signal
Chain of Signal transducer and activator of transcription 3 (Homo sapiens) (P40763 whole entry, looked up): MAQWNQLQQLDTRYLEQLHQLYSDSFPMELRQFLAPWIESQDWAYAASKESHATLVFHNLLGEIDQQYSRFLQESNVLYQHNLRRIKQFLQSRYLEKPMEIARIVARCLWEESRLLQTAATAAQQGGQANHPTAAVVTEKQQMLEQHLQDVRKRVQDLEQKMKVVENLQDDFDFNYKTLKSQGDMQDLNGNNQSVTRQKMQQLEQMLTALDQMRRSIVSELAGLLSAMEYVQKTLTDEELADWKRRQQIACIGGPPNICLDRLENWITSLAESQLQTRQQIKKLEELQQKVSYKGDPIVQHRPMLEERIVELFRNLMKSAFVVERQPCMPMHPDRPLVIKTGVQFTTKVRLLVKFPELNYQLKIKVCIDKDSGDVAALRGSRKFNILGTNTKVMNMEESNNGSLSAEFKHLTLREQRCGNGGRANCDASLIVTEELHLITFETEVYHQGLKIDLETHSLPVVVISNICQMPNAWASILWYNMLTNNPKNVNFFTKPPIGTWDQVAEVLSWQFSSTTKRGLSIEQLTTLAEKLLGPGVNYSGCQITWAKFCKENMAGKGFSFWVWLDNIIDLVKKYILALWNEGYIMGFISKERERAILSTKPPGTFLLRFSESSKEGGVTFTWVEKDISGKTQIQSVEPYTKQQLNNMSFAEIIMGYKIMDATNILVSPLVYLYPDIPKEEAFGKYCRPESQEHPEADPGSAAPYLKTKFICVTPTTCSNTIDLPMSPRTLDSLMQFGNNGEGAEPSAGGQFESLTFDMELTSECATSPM
Outline: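 Values derive from bidirectional fits relative to DMSO of reporter mRNA levels, measured by RT-PCR with capillary electrophoresis, in HepG2 cells carrying transiently transfected cis-regulated reporter units and exposed 24 h.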

[8] = ATG_TA_CIS: Attagene CIS-FACTORIAL HepG2 Assay for human TA Basal Promoter (AID 2282964); settings: HepG2 Attagene CIS-factorial TA basal promoter reporter; actives raise or lower the signal
Outline: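 Read-out: fluorescent reporter-transcript fragments resolved by capillary electrophoresis after RT-PCR and HpaI digestion. Source: HepG2 cells carrying transiently transfected multi-reporter cis constructs, treated 24 h. Endpoint fitted bidirectionally relative to DMSO.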

[9] = ATG_TCF_b_cat_CIS: Attagene CIS-FACTORIAL HepG2 Assay for human T-Cell-Factor with beta-catenin (TCF/b-cat) (AID 2282965); settings: HepG2 TCF/beta-catenin cis-reporter transcription, actives raise or lower the signal
Outline: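 HepG2, transient MRTU transfection, cis-element-driven reporters (endogenous TFs). 24 h compound exposure. Readout: reporter mRNA by RT-PCR + 6-FAM primer extension, HpaI digest, capillary electrophoresis. Gain/loss fit vs DMSO baseline.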

[10] = ATG_TAL_CIS: Attagene CIS-FACTORIAL HepG2 Assay for human TAL Basal Promoter (AID 2282966); settings: HepG2 Attagene cis-factorial TAL promoter reporter; actives raise or lower the signal;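 further: background control endpoint measuring basal TAL promoter reporter mRNA not a specific factor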
Outline: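 Fluorescence of labelled reporter cDNA fragments, resolved by capillary electrophoresis, gave the readout. Human HepG2 liver cells carried transiently transfected cis-element reporter units and were treated for 24 hours; activity was fitted bidirectionally against DMSO.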

[11] = ATG_VDRE_CIS: Attagene CIS-FACTORIAL HepG2 Assay for human Vitamin D Receptor Element (VDRE) (AID 2282968); settings: HepG2 VDRE cis-reporter transcription, actives raise or lower the signal
Outline: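 Cell-based multiplexed reporter format in human liver HepG2 cells, 24 h post-dose. Fluorescence from capillary electrophoresis of reporter cDNA gives the signal, with DMSO as negative control and baseline.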

[12] = target: X-box-binding protein 1 (Homo sapiens) (UniProt P17861); test: ATG_Xbp1_CIS: Attagene CIS-FACTORIAL HepG2 Assay for human X-box Binding Protein 1 (XBP1) (AID 2282972); settings: HepG2 XBP1 cis-element reporter, Attagene multiplex; actives raise or lower the signal
Chain of X-box-binding protein 1 (Homo sapiens) (P17861 whole entry, looked up): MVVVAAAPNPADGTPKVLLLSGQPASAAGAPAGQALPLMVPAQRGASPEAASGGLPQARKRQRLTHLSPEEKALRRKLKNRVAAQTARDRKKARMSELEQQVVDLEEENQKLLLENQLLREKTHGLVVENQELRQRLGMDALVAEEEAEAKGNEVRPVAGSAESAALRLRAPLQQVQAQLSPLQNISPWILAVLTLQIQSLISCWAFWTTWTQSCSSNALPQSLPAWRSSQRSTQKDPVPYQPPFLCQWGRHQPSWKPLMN
Outline: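 HepG2, transient MRTU transfection (cis-promoter driven), 24 h compound exposure. Total RNA → oligo(dT) RT → PCR → 6-FAM labeling → HpaI cut → CE. Bidirectional fit vs DMSO.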

[13] = ATG_GAL4_TRANS: Attagene TRANS-FACTORIAL HepG2 Assay for GAL4 (Internal Marker) (AID 2282976; active means hit-call score of the fitted dose curve at least 0.9, where 1 is the maximum); settings: HepG2 Attagene TRANS GAL4 internal marker reporter
Outline: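 First, HepG2 cells were transfected with reporter units under GAL4-UAS control. Next, they were treated with chemical for 24 h. Finally, RNA was reverse-transcribed, PCR-amplified, FAM-labelled and resolved by capillary electrophoresis, with induction scored against DMSO.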

[14] = ATG_M_19_TRANS: Attagene TRANS-FACTORIAL HepG2 Assay for M19 Transcription Factor (Internal Marker) (AID 2282974; active means hit-call score of the fitted dose curve at least 0.9, where 1 is the maximum); settings: HepG2 Attagene TRANS-FACTORIAL M19 internal marker reporter
Outline: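 Multiplexed TRANS format: HepG2 liver cells bearing transient GAL4-UAS reporter units, chemical treatment 24 h, reporter transcripts quantified by RT-PCR plus capillary electrophoresis. DMSO defines baseline.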

[15] = ATG_SREBP_CIS: Attagene CIS-FACTORIAL HepG2 Assay for human Sterol Regulatory Element Binding (SREBP) (AID 2282962); settings: HepG2 Attagene cis-factorial SREBP reporter, mRNA; actives raise or lower the signal
Outline: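 Transfected HepG2 (cis-regulated reporter library, endogenous TFs) → compound 24 h → total RNA → oligo(dT) RT → reporter-specific PCR → FAM primer extension, HpaI cut → CE fluorescence. Fit bidirectional vs DMSO.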

[16] = ATG_TGFb_CIS: Attagene CIS-FACTORIAL HepG2 Assay for human Transforming Growth Factor (TGF) (AID 2282967); settings: HepG2 Attagene CIS TGFb reporter, mRNA transcription; actives raise or lower the signal
Outline: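 Transient MRTU transfection of HepG2 (FuGene 6). Dose 24 h. TriZol RNA, oligo(dT) RT, PCR, 6-FAM primer extension, HpaI cut, CE. Bidirectional fit, DMSO = baseline.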

[17] = target: Estrogen receptor (Homo sapiens) (UniProt P03372); test: ATG_ERa_TRANS: Attagene TRANS-FACTORIAL HepG2 Assay for human Estrogen Receptor alpha (ERa) (AID 2282970; active means hit-call score of the fitted dose curve at least 0.9, where 1 is the maximum); settings: HepG2 Attagene TRANS ERa GAL4 reporter, mRNA
Chain of Estrogen receptor (Homo sapiens) (P03372 whole entry, looked up, the tested form may be a part): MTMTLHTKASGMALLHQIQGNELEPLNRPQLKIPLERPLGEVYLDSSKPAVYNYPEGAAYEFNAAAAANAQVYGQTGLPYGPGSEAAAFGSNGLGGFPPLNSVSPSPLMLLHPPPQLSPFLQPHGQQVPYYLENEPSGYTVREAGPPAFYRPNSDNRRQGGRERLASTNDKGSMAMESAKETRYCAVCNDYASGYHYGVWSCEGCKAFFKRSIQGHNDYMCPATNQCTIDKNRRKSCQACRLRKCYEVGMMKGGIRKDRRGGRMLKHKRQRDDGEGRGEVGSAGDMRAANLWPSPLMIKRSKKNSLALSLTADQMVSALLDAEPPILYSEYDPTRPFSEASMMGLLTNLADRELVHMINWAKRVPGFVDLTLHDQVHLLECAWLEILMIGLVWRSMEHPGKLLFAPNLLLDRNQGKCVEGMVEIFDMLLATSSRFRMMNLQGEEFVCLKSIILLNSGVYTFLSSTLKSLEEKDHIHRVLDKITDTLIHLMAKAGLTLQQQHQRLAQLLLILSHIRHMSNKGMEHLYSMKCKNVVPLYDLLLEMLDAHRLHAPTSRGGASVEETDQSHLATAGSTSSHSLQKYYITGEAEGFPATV
Outline: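 Human liver HepG2, transient transfection of multiple GAL4-UAS reporter units; TRANS format (exogenous NR-Gal4 chimera). 24 h dosing. Readout: reporter mRNA, RT-PCR, 6-FAM primer extension, HpaI digest, capillary electrophoresis. Positive direction vs DMSO.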

[18] = target: Estrogen-related receptor gamma (Homo sapiens) (UniProt P62508); test: ATG_ERRg_TRANS: Attagene TRANS-FACTORIAL HepG2 Assay for human Estrogen-Related Receptor gamma (ERRg) (AID 2282977; active means hit-call score of the fitted dose curve at least 0.9, where 1 is the maximum;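 further: hits increase reporter signal over DMSO so potencies reflect activators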); settings: HepG2 Attagene TRANS reporter, ERRg transactivation
Chain of Estrogen-related receptor gamma (Homo sapiens) (P62508 whole entry, looked up, the tested form may be a part): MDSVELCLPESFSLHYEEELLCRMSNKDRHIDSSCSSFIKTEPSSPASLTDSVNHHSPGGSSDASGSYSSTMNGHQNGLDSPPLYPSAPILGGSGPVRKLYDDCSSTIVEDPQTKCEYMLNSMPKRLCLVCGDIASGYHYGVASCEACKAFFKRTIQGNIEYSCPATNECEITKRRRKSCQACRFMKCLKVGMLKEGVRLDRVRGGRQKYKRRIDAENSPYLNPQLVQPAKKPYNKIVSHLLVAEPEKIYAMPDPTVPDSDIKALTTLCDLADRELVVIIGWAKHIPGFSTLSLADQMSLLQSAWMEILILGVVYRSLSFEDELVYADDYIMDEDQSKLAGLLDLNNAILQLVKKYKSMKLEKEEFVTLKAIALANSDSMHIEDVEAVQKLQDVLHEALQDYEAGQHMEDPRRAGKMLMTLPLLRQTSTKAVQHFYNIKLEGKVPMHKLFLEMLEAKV
Outline: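 HepG2 cells transiently transfected with multiplexed GAL4-UAS reporter units and chimeric NR-Gal4 constructs were exposed to test chemicals for 24 h. Reporter mRNA was measured by RT-PCR, 6-FAM primer extension, HpaI digestion and capillary electrophoresis; gain-of-signal versus DMSO.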

Measured: outcome

CCCC(C)CCC(C)=O (configuration not stated)
inactive: [1] | [2] | [3] | [4] | [5] | [6] | [7] | [8] | [9] | [10] | [11] | [12] | [13]

CO[Si](CCC1CCC2OC2C1)(OC)OC (configuration not stated)
inactive: [1] | [2] | [3] | [4] | [5] | [6] | [7] | [8] | [9] | [10] | [11] | [12] | [14] | [13]

CC[C@H]1OC(=O)[C@H](C)[C@@H](O[C@H]2C[C@@](C)(OC)[C@@H](O)[C@H](C)O2)[C@H](C)[C@@H](O[C@@H]2O[C@H](C)C[C@H](N(C)C)[C@H]2O)[C@](C)(O)C[C@@H](C)C(=NOCOCCOC)[C@H](C)[C@@H](O)[C@]1(C)O
inactive: [1] | [2] | [3] | [4] | [5] | [15] | [7] | [8] | [9] | [10] | [16] | [11] | [17] | [12] | [14] | [13]

CC=CC(F)(F)C(F)(F)C(F)(F)F
inactive: [1] | [2] | [3] | [4] | [5] | [15] | [7] | [8] | [9] | [10] | [11] | [12] | [13] | [18]
